Source: ChEMBL document CHEMBL1157539, “Thousands of chemical starting points for antimalarial lead identification” (Nature, 2010)
Several values for one entry are separate records, joined by “and”; a condition that tells them apart may be missing. Equal values may be shown once.

Tests used:
Type in all cases: functional
Plasmodium falciparum [1] = experiment: GSK_TCMDC: Inhibition of Plasmodium falciparum 3D7 in whole red blood cells, using parasite LDH activity as an index of growth. Test compounds present at 2uM
Plasmodium falciparum [2] = experiment: GSK_TCMDC: Inhibition of Plasmodium falciparum Dd2 in whole red blood cells, using parasite LDH activity as an index of growth. Test compounds present at 2uM
HepG2 = experiment: GSK_TCMDC: Percent inhibition of human HepG2 cell line. Test compounds present at 10uM.

Structure (SMILES): COc1ccc(CCNCc2ccc3c(C)cc(N)nc3c2)cc1
- Inhibition (Plasmodium falciparum [1]): 100%
- Inhibition (Plasmodium falciparum [2]): 69%
- Inhibition (HepG2): 12%

Structure (SMILES): CO[C@@H]1C[C@@H](C(=O)Nc2ccccc2)N(c2ccc(C#N)c3ccccc23)C1
- Inhibition (Plasmodium falciparum [1]): 98%
- Inhibition (Plasmodium falciparum [2]): 100%
- Inhibition (HepG2): 7%

Structure (SMILES): COc1cc(CC(C)NCC(O)c2cccc(C(F)(F)F)c2)ccc1OCc1ccccc1 (configuration not stated)
- Inhibition (Plasmodium falciparum [1]): 93%
- Inhibition (Plasmodium falciparum [2]): 71%
- Inhibition (HepG2): 2%

Structure (SMILES): O=C(/C=C/c1ccc(Cl)c(Cl)c1)NCC1CCC(N2CCC(c3c[nH]c4ccccc34)CC2)CC1 (configuration not stated)
- Inhibition (Plasmodium falciparum [1]): 100%
- Inhibition (Plasmodium falciparum [2]): 95%
- Inhibition (HepG2): 48%

Structure (SMILES): COc1ccc(OC)c(C(O)CNC(C)C)c1.Cl (configuration not stated)
- Inhibition (Plasmodium falciparum [1]): 96%
- Inhibition (Plasmodium falciparum [2]): 0%
- Inhibition (HepG2): 3%

Structure (SMILES): O=C(COc1ccc(Cl)cc1)N1CCC(CN2CCC(c3c[nH]c4ccccc34)CC2)CC1
- Inhibition (Plasmodium falciparum [1]): 89%
- Inhibition (Plasmodium falciparum [2]): 13%
- Inhibition (HepG2): 48%

Structure (SMILES): CCCCCc1cc(O)c2c(c1)OC(C)(C)CC2C1=CCN(Cc2cnc3ccccc3c2)CC1.Cl.O (configuration not stated)
- Inhibition (Plasmodium falciparum [1]): 98%
- Inhibition (Plasmodium falciparum [2]): 98%
- Inhibition (HepG2): 27%

Structure (SMILES): CC(C)C[C@H](Nc1ccc(C#N)c2ccccc12)C(=O)N[C@@H]1CCCc2ccccc21.O=C(O)C(F)(F)F
- Inhibition (Plasmodium falciparum [1]): 99%
- Inhibition (Plasmodium falciparum [2]): 100%
- Inhibition (HepG2): 38%

Structure (SMILES): C#CCN1CCC2=C(C1)c1c(O)cc(C(C)CCCc3ccc(F)cc3)cc1OC2(C)C (configuration not stated)
- Inhibition (Plasmodium falciparum [1]): 98%
- Inhibition (Plasmodium falciparum [2]): 90%
- Inhibition (HepG2): 1%

Structure (SMILES): CCN1CC=C(c2c[nH]c3ccccc23)CC1
- Inhibition (Plasmodium falciparum [1]): 84%
- Inhibition (Plasmodium falciparum [2]): 58%
- Inhibition (HepG2): 27%

Structure (SMILES): CC(Cc1ccc(Oc2ccccc2)cc1)NCC(O)c1cccc(C(F)(F)F)c1 (configuration not stated)
- Inhibition (Plasmodium falciparum [1]): 98%
- Inhibition (Plasmodium falciparum [2]): 99%
- Inhibition (HepG2): 16%

Structure (SMILES): CNC(=O)c1ccc2[nH]cc(C3CCN(CC4CCN(C(=O)/C=C/c5ccc(Cl)c(Cl)c5)CC4)CC3)c2c1
- Inhibition (Plasmodium falciparum [1]): 100%
- Inhibition (Plasmodium falciparum [2]): 88%
- Inhibition (HepG2): 3%

Structure (SMILES): CC(=O)C1(c2ccccc2)CCN(CCC2(c3ccc(Cl)c(Cl)c3)CN(C(=O)c3cccc(Cl)c3)CCO2)CC1 (configuration not stated)
- Inhibition (Plasmodium falciparum [1]): 90%
- Inhibition (Plasmodium falciparum [2]): 61%
- Inhibition (HepG2): 37%

Structure (SMILES): COC(=O)c1ccc(CC(C)NCC(O)c2cccc(Cl)c2Cl)cc1.Cl (configuration not stated)
- Inhibition (Plasmodium falciparum [1]): 98%
- Inhibition (Plasmodium falciparum [2]): 98%
- Inhibition (HepG2): 0%

Structure (SMILES): COc1cc(/C=C/C(=O)NC2CCC(CN3CCC(c4c[nH]c5ccccc45)CC3)CC2)ccc1O (configuration not stated)
- Inhibition (Plasmodium falciparum [1]): 98% and 99%
- Inhibition (Plasmodium falciparum [2]): 45% and 44%
- Inhibition (HepG2): 11% and 19%

Structure (SMILES): COc1ccc(CC(C)NCC(O)c2cccc(Br)c2)cc1 (configuration not stated)
- Inhibition (Plasmodium falciparum [1]): 99%
- Inhibition (Plasmodium falciparum [2]): 93%
- Inhibition (HepG2): 10%

Structure (SMILES): CS(=O)(=O)Nc1ccc2c(C3CCN(CC4CCN(C(=O)/C=C/c5ccc(Cl)c(Cl)c5)CC4)CC3)c[nH]c2c1
- Inhibition (Plasmodium falciparum [1]): 99%
- Inhibition (Plasmodium falciparum [2]): 70%
- Inhibition (HepG2): 28%

Structure (SMILES): O=C(NC1CCN(CC2(c3ccc(Cl)cc3)CCC2)CC1)c1cscn1
- Inhibition (Plasmodium falciparum [1]): 98%
- Inhibition (Plasmodium falciparum [2]): 95%
- Inhibition (HepG2): 0%

Structure (SMILES): COC(C(=O)OCCC1CCCN1C)(c1ccccc1)c1ccccc1 (configuration not stated)
- Inhibition (Plasmodium falciparum [1]): 98%
- Inhibition (Plasmodium falciparum [2]): 9%
- Inhibition (HepG2): 6%

Structure (SMILES): CCc1ccc(CC(C)NCC(O)c2ccccc2)cc1.O (configuration not stated)
- Inhibition (Plasmodium falciparum [1]): 89%
- Inhibition (Plasmodium falciparum [2]): 77%
- Inhibition (HepG2): 0%

Structure (SMILES): CCCCn1c(C)c(C(=O)OCC)c2cc(OC(C)=O)c(Br)cc21
- Inhibition (Plasmodium falciparum [1]): 98%
- Inhibition (Plasmodium falciparum [2]): 79%
- Inhibition (HepG2): 0%

Structure (SMILES): Cc1nc(-c2ccc(-c3ccc(C(=O)Nc4ccc5c(c4)C4(CCNCC4)CO5)cc3)c(C)c2)no1.Cl
- Inhibition (Plasmodium falciparum [1]): 90%
- Inhibition (Plasmodium falciparum [2]): 15%
- Inhibition (HepG2): 37%

Structure (SMILES): CSc1nccc(-c2ccc(S(=O)(=O)NC3CCC(CN4CCC(c5c[nH]c6ccccc56)CC4)CC3)s2)n1 (configuration not stated)
- Inhibition (Plasmodium falciparum [1]): 100%
- Inhibition (Plasmodium falciparum [2]): 33% and 67%
- Inhibition (HepG2): 61% and 36%

Structure (SMILES): Cc1[nH]c2cc(F)ccc2c1C1=CCN(CCCCC2(C)C(=O)Nc3ccccc32)CC1 (configuration not stated)
- Inhibition (Plasmodium falciparum [1]): 93%
- Inhibition (Plasmodium falciparum [2]): 90%
- Inhibition (HepG2): 13%

Structure (SMILES): O=C(/C=C/c1ccc(Cl)c(Cl)c1)N1CCC(CN2CCC(c3c[nH]c4cc5c(cc34)OCO5)CC2)CC1
- Inhibition (Plasmodium falciparum [1]): 100%
- Inhibition (Plasmodium falciparum [2]): 75%
- Inhibition (HepG2): 41%

Structure (SMILES): O=C(NC1CCC(CN2CCC(c3c[nH]c4ccccc34)CC2)CC1)c1cc(-c2ccccc2)c(C(F)(F)F)s1 (configuration not stated)
- Inhibition (Plasmodium falciparum [1]): 100%
- Inhibition (Plasmodium falciparum [2]): 100%
- Inhibition (HepG2): 55%

Structure (SMILES): Br.CCOC(=O)c1ccc(CC(C)NCC(O)c2cccc(C(F)(F)F)c2)cc1 (configuration not stated)
- Inhibition (Plasmodium falciparum [1]): 100%
- Inhibition (Plasmodium falciparum [2]): 98%
- Inhibition (HepG2): 5%

Structure (SMILES): O=C(/C=C/c1cc([N+](=O)[O-])ccc1Cl)NC1CCC(CN2CCC(c3c[nH]c4ccccc34)CC2)CC1 (configuration not stated)
- Inhibition (Plasmodium falciparum [1]): 100%
- Inhibition (Plasmodium falciparum [2]): 94%
- Inhibition (HepG2): 21%

Structure (SMILES): Cc1[nH]c2ccc(O)cc2c1C1CCN(CC2CCC(NC(=O)/C=C/c3c(Cl)cccc3Cl)CC2)CC1 (configuration not stated)
- Inhibition (Plasmodium falciparum [1]): 100%
- Inhibition (Plasmodium falciparum [2]): 93%
- Inhibition (HepG2): 25%
